{"source": "PubChem BioAssay (EPA / NIEHS)", "note": "Where “and” joins values, the source holds several entries; their conditions need not be identical. Equal entries are not always repeated. A structure can be active in one record and inactive in another. Calls of active or inactive are those of the source. How the source made its calls: active means hit-call score of the fitted dose curve at least 0.9, where 1 is the maximum; inactive means score below 0.9.", "data": [{"test": "ATG_DR4_LXR_CIS: Attagene CIS-FACTORIAL HepG2 Assay for human Liver X Receptor (LXR), DR4 submotif (AID 2282929)", "conditions": "HepG2 Attagene DR4 cis-reporter, mRNA transcription; actives raise or lower the signal", "description": "ATG_CIS is a cell-based, multiplexed-readout assay that uses HepG2, a human liver cell line, with measurements taken at 24 hours after chemical dosing in a 24-well plate.ATG_DR4_LXR_CIS is one of 52 assay component(s) measured or calculated from the ATG_CIS assay. It is designed to make measurements of mRNA induction, a form of inducible reporter, as detected with fluorescence intensity signals by Reverse transcription polymerase chain reaction (RT-PCR) and Capillary electrophoresis technology.Data from the assay component ATG_DR4_LXR_CIS was analyzed into 1 assay endpoint. This assay endpoint, ATG_DR4_LXR_CIS, was analyzed with bidirectional fitting relative to DMSO as the negative control and baseline of activity. Using a type of inducible reporter, measures of mRNA for gain or loss-of-signal activity can be used to understand the reporter gene at the transcription factor-level as they relate to the gene NR1H2 and NR1H3. Furthermore, this assay endpoint can be referred to as a primary readout, because this assay has produced multiple assay endpoints where this one serves a reporter gene function. To generalize the intended target to other relatable targets, this assay endpoint is annotated to the nuclear receptor intended target family, where the subfamily is non-steroidal.\nHuman liver HepG2 cells are transiently transfected with multiple reporter transcription units (MRTUs) in 6-well plates using FuGene 6 reagent (Roche; 3 ml FuGene/1 mg DNA). The MRTU constructs are regulated by a cis-regulating element (promoter). […] A major difference between the CIS and TRANS system is that in CIS activities of endogenous TFs are measured, whereas the TRANS assay evaluates changes in activities of exogenous, chimeric NR-Gal4 proteins. […] At the end of 24 hour incubation, total RNA was isolated using TriZol reagent (Invitrogen). The isolated RNA is then reverse-transcribed using oligo(dT) primer and Mo-MLV reverse transcriptase (Invitrogen) with DNAse I (Ambion) treatment for 30 min. The one-tenth of the produced cDNA was amplified by PCR using Taq DNA polymerase (Invitrogen) and two reporter sequence-specific primers. The PCR products were fluorescently labeled by primer extension with 6-arboxyfluorescein (6-FAM) 5'-labeled reporter sequence-specific primer (2 min at 95 C, 20 s at 68 C and 10 min at 72 C) and these products were digested with 5U of HpaI (New England Biolabs) for 2h at 37 C. The fragments were purified using Qiaquick PCR columns (Qiagen), analyzed on an ABI 3130xL genetic analyzer (Applied Biosystems) with peak positions identified by using a set of X-rhodamine (ROX)-labeled MapMarker1000 molecular weight standards (BioVentures). The raw capillary electrophoresis data was processed using Attagraph software (Attagene).", "values": [{"compound": "O=C(O)c1ccccc1C(=O)OCc1ccccc1", "outcome": "inactive"}, {"compound": "CCCCOC(=O)CC(CC(=O)OCCCC)(OC(C)=O)C(=O)OCCCC", "outcome": "inactive", "AC50": "23.4 µM (active)"}, {"compound": "O=C(O)c1ccccc1-n1cc(C(=O)O)c(=O)c2cc(Nc3c(F)cc(F)cc3Cl)c(Cl)cc21", "outcome": "inactive"}, {"compound": "CCCCCc1ccc(N)cc1", "outcome": "inactive"}, {"compound": "O=c1c(-c2ccc(O)cc2)coc2cc(O)cc(O)c12", "outcome": "inactive", "AC50": "7.13 µM (active) and 4.78 µM (active)"}, {"compound": "CC(C)(O)c1ccc(CNC(=O)c2cccnc2Oc2ccc3nonc3c2)cc1", "outcome": "inactive"}, {"compound": "CO[C@H]1/C=C/O[C@@]2(C)Oc3c(C)c(O)c4c(O)c(c(/C=N/N5CCN(C)CC5)c(O)c4c3C2=O)NC(=O)/C(C)=C\\C=C\\[C@H](C)[C@H](O)[C@@H](C)[C@@H](O)[C@@H](C)[C@H](OC(C)=O)[C@@H]1C", "outcome": "inactive"}, {"compound": "CC(C)(c1cc(Br)c(O)c(Br)c1)c1cc(Br)c(O)c(Br)c1", "AC50": "12.5 µM (active) and 13.9 µM (active)"}, {"compound": "O=CCCCC=O", "outcome": "inactive"}, {"compound": "CCCCCCCCOc1ccc(C(=O)c2ccccc2)c(O)c1", "outcome": "inactive"}, {"compound": "CC1(C)NC(=O)N(c2ccc([N+](=O)[O-])c(C(F)(F)F)c2)C1=O", "outcome": "inactive"}, {"compound": "CC1=CC(=O)/C(=C(/C)O)C(=O)O1", "outcome": "inactive"}, {"compound": "CCCOC(=O)c1cc(O)c(O)c(O)c1", "outcome": "inactive"}, {"compound": "CC[C@@H]1C[C@H](N(Cc2cc(C(F)(F)F)cc(C(F)(F)F)c2)C(C)=O)c2cc(C(F)(F)F)ccc2N1C(=O)OC(C)C", "outcome": "inactive"}, {"compound": "Oc1ccccc1", "outcome": "inactive"}, {"compound": "CCCCCCCCCCCO", "outcome": "inactive"}, {"compound": "C[C@]12CC[C@@H]3c4ccc(O)cc4CC[C@H]3[C@@H]1CC[C@H]2O", "outcome": "inactive"}, {"compound": "c1ccc(C[n+]2cccc3ccccc32)cc1", "outcome": "inactive"}, {"compound": "O=C(Nc1ccc(Cl)cc1)Nc1ccc(Cl)c(Cl)c1", "AC50": "10.5 µM (active)"}, {"compound": "Cc1c2ccccc2c(C)c2c1ccc1ccccc12", "AC50": "10.4 µM (active)"}, {"compound": "O=C1CCC(C2CCCCC2)CC1", "AC50": "164 µM (active) and 171 µM (active) and 160 µM (active)", "outcome": "inactive"}, {"compound": "O=C1c2ccccc2C(=O)N1CCc1noc(-c2ccc(CN3CCCCCC3)s2)n1", "AC50": "84.5 µM (active)"}, {"compound": "Cc1cc(F)ccc1-c1cc(N2CC[C@@H](O)[C@H]2CO)ncc1N(C)C(=O)C(C)(C)c1cc(C(F)(F)F)cc(C(F)(F)F)c1", "outcome": "inactive"}, {"compound": "O=C=NCCCCCCN=C=O", "outcome": "inactive"}, {"compound": "O=c1ccc2ccccc2o1", "outcome": "inactive"}, {"compound": "Cc1cc2c(cc1C(F)(F)F)N(C(=O)Nc1ccc(Oc3cccnc3C)nc1)CC2", "outcome": "inactive"}, {"compound": "CN(C)c1ccc(C(=C2C=CC(=[N+](C)C)C=C2)c2ccc(N(C)C)cc2)cc1", "AC50": "2.86 µM (active)"}, {"compound": "CN1C(=O)CC[C@H]1c1cccnc1", "outcome": "inactive"}, {"compound": "Cc1ncc(CO)c(CO)c1O", "outcome": "inactive"}, {"compound": "Cc1oc2c(NC(=O)c3c(Cl)cccc3Cl)cccc2c1C(C)(C)O", "outcome": "inactive"}, {"compound": "CC(C)(C)c1cc(/C=C2\\SC(N)=NC2=O)cc(C(C)(C)C)c1O", "AC50": "6.65 µM (active)"}, {"compound": "CCN(CC)C(=O)c1cc(S(=O)(=O)Cc2ccccc2)c(N2CCC(c3ccccc3)CC2)cc1N(CC)CCN(C)C", "outcome": "inactive"}, {"compound": "CCN(Cc1cccc(S(=O)(=O)O)c1)c1ccc(C(=C2C=CC(=[N+](CC)Cc3cccc(S(=O)(=O)O)c3)C=C2)c2ccccc2S(=O)(=O)[O-])cc1", "outcome": "inactive"}, {"compound": "CCCCCCCC[Si](OCC)(OCC)OCC", "AC50": "126 µM (active) [middle of 4 runs]"}, {"compound": "COc1cc(C(=O)NC2CCN(C)CC2)ccc1Nc1ncc2c(n1)N(C1CCCC1)CC(F)(F)C(=O)N2C", "AC50": "5.99 µM (active)"}, {"compound": "OCCO", "outcome": "inactive"}, {"compound": "Cc1cccc2ccccc12", "outcome": "inactive"}]}]}
